Consider one sequence from article PMC7862700, “An all-to-all approach to the identification of sequence-specific readers for epigenetic DNA modifications on cytosine”.

Common to all, as to assay: DAPPL (digital affinity profiling via proximity ligation, sequencing); 10 mM Tris-HCl pH 7.5, 50 mM NaCl, 1 mM DTT, 4% glycerol, room temperature, 30 min; GST-TFs on glutathione beads, 16-mer random dsDNA library, 0.1% formaldehyde crosslink after washing; high values mean tight binding
The target of assay [1] is T1, FEV (Homo sapiens, UniProt Q99581 1-238).
T1 sequence: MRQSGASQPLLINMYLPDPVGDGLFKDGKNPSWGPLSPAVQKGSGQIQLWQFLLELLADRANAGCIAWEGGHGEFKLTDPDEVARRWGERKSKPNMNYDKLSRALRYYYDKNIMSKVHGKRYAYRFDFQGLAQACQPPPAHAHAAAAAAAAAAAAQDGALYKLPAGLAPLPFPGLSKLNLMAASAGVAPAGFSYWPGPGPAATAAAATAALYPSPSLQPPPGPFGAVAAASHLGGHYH
As to conditions: protein: recombinant; tags: N-terminal GST; dsDNA, one strand shown. The gist of the method:
(§1)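 A tag-only sample was pooled with DNA-barcoded human transcription factors that had been expressed in yeast as GST fusions and captured on glutathione beads. The pools were incubated for 30 min at room temperature with 200 nmole of a random double-stranded 16-mer DNA library in Tris/NaCl/DTT/glycerol buffer, then washed, crosslinked with 0.1% formaldehyde, proximity-ligated (BsaI/T4 ligase, 1 h, 37 °C), PCR-amplified and sequenced on an Illumina NextSeq500. Binding signal is each hexamer's read frequency for a factor divided by its frequency for the tag-only sample.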

The target of assay [2] is ETV5 (Homo sapiens, UniProt P41161 1-510). As to conditions: protein: recombinant; tags: N-terminal GST; dsDNA, one strand shown. The gist of the method: as §1
Chain of ETV5 (P41161 whole entry): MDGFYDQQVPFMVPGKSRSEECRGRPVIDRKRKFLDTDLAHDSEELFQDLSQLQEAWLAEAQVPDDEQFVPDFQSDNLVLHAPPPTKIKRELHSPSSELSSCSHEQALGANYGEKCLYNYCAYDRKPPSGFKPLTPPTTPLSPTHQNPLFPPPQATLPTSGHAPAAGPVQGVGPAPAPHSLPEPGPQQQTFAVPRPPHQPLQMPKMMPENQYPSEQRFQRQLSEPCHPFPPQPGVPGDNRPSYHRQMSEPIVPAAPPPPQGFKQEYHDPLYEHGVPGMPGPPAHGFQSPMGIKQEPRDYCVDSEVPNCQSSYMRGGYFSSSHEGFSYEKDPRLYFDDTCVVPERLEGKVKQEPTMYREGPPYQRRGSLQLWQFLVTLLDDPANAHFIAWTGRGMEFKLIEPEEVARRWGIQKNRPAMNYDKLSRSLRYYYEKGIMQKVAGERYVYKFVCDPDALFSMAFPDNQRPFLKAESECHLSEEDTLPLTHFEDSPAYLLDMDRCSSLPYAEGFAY
Assay [3] concerns the target HSF1 (Homo sapiens, UniProt Q00613 1-529). The following applies: protein: recombinant; tags: N-terminal GST; chain copies: 3; dsDNA, one strand shown. The gist of the method: as §1
Assay [4] concerns the target T2, SPIC (Homo sapiens, UniProt Q8N5J4 1-248).
T2 sequence: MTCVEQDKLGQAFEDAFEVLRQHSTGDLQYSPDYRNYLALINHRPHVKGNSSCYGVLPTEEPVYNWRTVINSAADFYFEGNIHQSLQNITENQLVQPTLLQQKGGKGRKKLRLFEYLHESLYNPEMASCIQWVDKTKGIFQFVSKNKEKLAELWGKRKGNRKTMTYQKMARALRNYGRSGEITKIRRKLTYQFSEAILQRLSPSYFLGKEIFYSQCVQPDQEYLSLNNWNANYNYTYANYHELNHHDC
The following applies: protein: recombinant; tags: N-terminal GST; dsDNA, one strand shown. Summed up:
as §1

For assay [5], the target named is ELF4 (Homo sapiens, UniProt Q99607 1-663). The following applies: protein: recombinant; tags: N-terminal GST; dsDNA, one strand shown. Summed up:
as §1

For assay [6], the target named is T3, ELK4 (Homo sapiens, UniProt P28324-2 1-405).
T3 sequence: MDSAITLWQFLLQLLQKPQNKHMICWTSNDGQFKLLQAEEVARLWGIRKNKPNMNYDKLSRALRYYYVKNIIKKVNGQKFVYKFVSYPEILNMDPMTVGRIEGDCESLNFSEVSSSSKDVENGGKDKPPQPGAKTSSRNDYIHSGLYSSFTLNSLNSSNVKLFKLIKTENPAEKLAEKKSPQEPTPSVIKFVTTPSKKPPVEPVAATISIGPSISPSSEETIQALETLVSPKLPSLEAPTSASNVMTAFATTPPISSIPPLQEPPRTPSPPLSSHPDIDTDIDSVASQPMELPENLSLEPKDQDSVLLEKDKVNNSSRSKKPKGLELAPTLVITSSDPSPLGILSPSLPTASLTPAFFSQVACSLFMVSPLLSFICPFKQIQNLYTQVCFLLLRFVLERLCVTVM
As to conditions: protein: recombinant; tags: N-terminal GST; dsDNA, one strand shown. Summed up: as §1

For assay [7], the target named is T4, ETV2 (Homo sapiens, UniProt O00321 1-342).
T4 sequence: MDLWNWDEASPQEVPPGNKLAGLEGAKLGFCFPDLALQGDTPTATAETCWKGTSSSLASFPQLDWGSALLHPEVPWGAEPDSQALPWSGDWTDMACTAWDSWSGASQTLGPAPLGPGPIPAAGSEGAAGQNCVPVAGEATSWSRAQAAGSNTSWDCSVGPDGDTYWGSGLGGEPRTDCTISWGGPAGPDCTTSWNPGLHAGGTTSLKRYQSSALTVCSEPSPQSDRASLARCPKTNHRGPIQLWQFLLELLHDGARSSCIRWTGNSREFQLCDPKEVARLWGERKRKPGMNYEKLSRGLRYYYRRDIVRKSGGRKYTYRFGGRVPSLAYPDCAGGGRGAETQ
The following applies: protein: recombinant; tags: N-terminal GST; dsDNA, one strand shown. The gist of the method: as §1

Assay [8] deals with T5, ELF3 (Homo sapiens, UniProt P78545 1-371).
T5 sequence: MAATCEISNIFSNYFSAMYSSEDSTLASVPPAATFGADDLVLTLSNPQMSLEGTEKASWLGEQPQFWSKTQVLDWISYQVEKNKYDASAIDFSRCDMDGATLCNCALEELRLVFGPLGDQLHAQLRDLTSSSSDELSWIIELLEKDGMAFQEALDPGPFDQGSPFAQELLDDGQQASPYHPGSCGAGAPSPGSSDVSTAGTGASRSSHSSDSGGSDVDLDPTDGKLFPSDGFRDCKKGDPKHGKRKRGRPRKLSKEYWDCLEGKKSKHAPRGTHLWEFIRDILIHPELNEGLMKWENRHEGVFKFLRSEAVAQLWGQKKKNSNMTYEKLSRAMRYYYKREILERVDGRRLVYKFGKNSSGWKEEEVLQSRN
As to conditions: protein: recombinant; tags: N-terminal GST; dsDNA, one strand shown. Summed up:
as §1

For assay [9], the target named is CRX (Homo sapiens, UniProt O43186 1-299). As to conditions: protein: recombinant; tags: N-terminal GST; dsDNA, one strand shown. Summed up: as §1
Chain of CRX (O43186 whole entry): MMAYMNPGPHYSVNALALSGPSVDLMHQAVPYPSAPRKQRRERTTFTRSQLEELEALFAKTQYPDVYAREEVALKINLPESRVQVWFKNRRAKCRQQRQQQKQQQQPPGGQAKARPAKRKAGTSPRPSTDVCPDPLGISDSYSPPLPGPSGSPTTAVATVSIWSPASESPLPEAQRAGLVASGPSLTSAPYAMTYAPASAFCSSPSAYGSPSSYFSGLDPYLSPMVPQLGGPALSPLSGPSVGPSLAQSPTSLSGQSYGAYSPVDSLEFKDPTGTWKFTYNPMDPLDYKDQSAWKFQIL
Assay [10] deals with ETV1 (Homo sapiens, UniProt P50549 1-477). As to conditions: protein: recombinant; tags: N-terminal GST; dsDNA, one strand shown. Summed up: as §1
Chain of ETV1 (P50549 whole entry): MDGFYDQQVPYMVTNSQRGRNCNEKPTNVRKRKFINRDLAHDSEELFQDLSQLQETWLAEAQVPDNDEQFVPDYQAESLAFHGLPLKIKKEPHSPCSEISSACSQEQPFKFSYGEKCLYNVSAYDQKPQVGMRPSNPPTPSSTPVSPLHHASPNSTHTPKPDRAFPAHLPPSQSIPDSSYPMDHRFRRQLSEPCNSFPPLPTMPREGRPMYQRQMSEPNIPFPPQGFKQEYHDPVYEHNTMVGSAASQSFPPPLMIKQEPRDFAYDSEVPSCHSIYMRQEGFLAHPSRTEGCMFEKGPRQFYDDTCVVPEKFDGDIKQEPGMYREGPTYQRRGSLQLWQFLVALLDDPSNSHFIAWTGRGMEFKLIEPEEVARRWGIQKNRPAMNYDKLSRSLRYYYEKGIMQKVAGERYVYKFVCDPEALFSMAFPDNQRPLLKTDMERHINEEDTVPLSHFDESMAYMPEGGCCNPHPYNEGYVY
In assay [11] the target is T6, ERF (Homo sapiens, UniProt P50548 1-548).
T6 sequence: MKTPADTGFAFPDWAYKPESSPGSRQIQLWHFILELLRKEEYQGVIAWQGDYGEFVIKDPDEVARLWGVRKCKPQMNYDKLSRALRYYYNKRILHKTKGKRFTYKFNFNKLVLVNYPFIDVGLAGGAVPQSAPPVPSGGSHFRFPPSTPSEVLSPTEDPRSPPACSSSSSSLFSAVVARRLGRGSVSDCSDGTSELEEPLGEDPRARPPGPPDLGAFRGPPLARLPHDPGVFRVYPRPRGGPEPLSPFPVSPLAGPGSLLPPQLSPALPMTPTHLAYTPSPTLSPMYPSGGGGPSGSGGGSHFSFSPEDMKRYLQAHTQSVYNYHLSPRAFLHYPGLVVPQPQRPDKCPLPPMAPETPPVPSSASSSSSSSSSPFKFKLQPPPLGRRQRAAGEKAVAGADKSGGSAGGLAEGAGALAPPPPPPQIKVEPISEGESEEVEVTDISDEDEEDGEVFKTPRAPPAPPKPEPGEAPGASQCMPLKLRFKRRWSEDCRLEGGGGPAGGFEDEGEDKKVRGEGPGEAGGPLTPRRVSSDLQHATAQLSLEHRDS
As to conditions: protein: recombinant; tags: N-terminal GST; dsDNA, one strand shown. Summed up:
as §1

Assay [12] addresses T7, ETV3L (Homo sapiens, UniProt Q6ZN32 1-361).
T7 sequence: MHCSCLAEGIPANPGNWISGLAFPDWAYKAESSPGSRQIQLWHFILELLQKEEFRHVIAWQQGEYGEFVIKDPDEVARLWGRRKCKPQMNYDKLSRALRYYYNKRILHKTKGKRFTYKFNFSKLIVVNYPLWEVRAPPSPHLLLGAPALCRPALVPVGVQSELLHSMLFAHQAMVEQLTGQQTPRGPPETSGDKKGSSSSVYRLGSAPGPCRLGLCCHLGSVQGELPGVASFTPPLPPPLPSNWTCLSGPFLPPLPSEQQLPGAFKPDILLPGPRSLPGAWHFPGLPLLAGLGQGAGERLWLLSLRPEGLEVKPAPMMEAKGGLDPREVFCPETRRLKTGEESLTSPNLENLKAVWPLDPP
The following applies: protein: recombinant; tags: N-terminal GST; dsDNA, one strand shown. The gist of the method:
as §1

The target of assay [13] is T8, ETS2 (Homo sapiens, UniProt P15036 1-469).
T8 sequence: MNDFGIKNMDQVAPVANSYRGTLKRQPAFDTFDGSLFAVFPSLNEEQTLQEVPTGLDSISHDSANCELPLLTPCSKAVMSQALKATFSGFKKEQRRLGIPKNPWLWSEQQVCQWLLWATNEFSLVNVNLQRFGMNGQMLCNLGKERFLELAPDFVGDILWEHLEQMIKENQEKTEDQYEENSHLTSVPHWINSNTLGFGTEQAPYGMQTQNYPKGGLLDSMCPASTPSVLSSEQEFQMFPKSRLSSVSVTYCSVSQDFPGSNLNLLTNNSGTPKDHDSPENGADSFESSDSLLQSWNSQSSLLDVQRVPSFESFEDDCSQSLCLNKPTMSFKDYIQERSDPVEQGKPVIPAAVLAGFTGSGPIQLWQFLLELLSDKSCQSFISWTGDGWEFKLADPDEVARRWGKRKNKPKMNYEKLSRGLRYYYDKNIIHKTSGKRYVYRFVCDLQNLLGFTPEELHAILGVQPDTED
The following applies: protein: recombinant; tags: N-terminal GST; dsDNA, one strand shown. Summed up: as §1

Assay [14] has as its target T9, SPDEF (Homo sapiens, UniProt O95238 1-335).
T9 sequence: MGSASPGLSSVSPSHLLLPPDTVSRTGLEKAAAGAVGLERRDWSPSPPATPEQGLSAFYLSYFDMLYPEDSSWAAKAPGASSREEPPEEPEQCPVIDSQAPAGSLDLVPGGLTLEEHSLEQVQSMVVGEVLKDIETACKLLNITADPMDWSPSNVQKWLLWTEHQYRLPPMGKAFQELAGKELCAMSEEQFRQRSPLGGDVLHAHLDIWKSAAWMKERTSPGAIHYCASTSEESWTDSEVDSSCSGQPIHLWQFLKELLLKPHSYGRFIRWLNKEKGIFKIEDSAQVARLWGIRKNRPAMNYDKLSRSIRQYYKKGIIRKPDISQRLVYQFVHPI
The following applies: protein: recombinant; tags: N-terminal GST; dsDNA, one strand shown. The gist of the method: as §1

In assay [15] the target is T10, ETV7 (Homo sapiens, UniProt Q9Y603 1-341).
T10 sequence: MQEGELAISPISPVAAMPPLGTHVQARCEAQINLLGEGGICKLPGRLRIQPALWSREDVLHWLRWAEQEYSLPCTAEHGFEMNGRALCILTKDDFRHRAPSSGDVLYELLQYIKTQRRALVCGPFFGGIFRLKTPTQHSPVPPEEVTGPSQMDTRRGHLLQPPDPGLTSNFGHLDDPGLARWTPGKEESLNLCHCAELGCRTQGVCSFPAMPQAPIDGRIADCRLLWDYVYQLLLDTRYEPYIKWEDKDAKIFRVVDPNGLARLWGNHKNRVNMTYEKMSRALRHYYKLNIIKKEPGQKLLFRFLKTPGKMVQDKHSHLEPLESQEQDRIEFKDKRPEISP
The following applies: protein: recombinant; tags: N-terminal GST; dsDNA, one strand shown. Summed up: as §1

Assay [16] addresses T11, ELF5 (Homo sapiens, UniProt Q9UKW6-2 1-255).
T11 sequence: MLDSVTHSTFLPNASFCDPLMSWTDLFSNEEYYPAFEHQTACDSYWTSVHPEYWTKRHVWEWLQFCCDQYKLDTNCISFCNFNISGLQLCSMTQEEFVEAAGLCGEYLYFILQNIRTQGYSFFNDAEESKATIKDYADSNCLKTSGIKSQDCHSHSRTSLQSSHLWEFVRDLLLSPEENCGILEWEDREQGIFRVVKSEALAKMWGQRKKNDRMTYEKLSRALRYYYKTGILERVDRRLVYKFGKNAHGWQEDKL
As to conditions: protein: recombinant; tags: N-terminal GST; dsDNA, one strand shown. Summed up: as §1

Assay [17] deals with T12, ETV3 (Homo sapiens, UniProt P41162-2 1-143).
T12 sequence: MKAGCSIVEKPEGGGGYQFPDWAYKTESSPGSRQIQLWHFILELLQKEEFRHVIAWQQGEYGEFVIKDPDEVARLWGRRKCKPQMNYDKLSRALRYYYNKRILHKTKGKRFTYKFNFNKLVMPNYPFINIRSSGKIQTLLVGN
As to conditions: protein: recombinant; tags: N-terminal GST; dsDNA, one strand shown. The gist of the method:
as §1

Assay [18] deals with ETV6 (Homo sapiens, UniProt P41212 1-452). The following applies: protein: recombinant; tags: N-terminal GST; dsDNA, one strand shown. Summed up:
as §1

Chain of HSF1 (Q00613 whole entry): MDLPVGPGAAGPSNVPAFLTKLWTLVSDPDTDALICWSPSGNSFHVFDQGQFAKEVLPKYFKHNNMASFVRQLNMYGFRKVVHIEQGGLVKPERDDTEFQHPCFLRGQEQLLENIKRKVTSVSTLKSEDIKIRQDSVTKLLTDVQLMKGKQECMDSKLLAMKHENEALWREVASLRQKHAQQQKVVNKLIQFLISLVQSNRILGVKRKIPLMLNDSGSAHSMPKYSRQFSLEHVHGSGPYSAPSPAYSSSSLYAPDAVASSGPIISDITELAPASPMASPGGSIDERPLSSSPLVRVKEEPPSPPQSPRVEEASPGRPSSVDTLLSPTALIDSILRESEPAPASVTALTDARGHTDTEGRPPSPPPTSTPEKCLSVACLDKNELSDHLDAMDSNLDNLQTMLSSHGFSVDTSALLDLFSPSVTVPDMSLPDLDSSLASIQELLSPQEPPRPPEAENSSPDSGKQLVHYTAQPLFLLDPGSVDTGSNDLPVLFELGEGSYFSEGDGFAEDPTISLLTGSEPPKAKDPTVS
Chain of ETV6 (P41212 whole entry): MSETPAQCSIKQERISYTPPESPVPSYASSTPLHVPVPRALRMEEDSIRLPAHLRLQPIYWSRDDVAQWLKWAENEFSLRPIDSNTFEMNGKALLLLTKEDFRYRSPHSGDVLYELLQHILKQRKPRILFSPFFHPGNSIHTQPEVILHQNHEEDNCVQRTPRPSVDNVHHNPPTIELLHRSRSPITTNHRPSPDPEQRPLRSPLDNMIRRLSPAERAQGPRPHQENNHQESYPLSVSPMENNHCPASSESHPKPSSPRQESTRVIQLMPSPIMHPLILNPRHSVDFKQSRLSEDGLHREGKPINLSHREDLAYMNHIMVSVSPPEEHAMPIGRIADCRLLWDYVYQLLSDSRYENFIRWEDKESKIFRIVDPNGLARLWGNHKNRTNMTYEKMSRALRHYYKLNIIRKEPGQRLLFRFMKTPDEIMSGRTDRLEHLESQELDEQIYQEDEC
Chain of ELF4 (Q99607 whole entry): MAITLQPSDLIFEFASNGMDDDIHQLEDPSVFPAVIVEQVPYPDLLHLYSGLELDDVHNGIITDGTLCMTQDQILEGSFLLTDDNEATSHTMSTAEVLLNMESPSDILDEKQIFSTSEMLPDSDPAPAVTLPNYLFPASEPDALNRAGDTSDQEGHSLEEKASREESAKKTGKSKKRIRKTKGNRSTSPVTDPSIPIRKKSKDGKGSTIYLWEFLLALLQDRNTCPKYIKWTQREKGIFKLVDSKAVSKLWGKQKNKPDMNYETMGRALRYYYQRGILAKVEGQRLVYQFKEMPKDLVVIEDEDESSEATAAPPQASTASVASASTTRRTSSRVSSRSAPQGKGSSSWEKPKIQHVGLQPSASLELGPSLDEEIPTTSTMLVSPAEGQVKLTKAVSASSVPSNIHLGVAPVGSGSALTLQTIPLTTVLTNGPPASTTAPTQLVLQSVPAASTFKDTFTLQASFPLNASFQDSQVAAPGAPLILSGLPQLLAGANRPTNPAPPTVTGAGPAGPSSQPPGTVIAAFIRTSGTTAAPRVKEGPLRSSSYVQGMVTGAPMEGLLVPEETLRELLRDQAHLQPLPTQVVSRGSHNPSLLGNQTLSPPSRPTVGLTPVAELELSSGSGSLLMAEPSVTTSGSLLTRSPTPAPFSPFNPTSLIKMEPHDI

Take CTTCCC: the binding signal is 1.91 fold enrichment (6-mer frequency, TF over GST control) in assay [1]; 2.24 fold enrichment (6-mer frequency, TF over GST control) in [2]; 1.55 fold enrichment (6-mer frequency, TF over GST control) in assay [3]; 2.34 fold enrichment (6-mer frequency, TF over GST control) in [4]; 1.95 fold enrichment (6-mer frequency, TF over GST control) in [5]; 1.81 fold enrichment (6-mer frequency, TF over GST control) in [6]. Besides, the binding signal was 2.4 fold enrichment (6-mer frequency, TF over GST control) in [7]; 2.12 fold enrichment (6-mer frequency, TF over GST control) in assay [8]; 1.33 fold enrichment (6-mer frequency, TF over GST control) in assay [9]; 2.01 fold enrichment (6-mer frequency, TF over GST control) in assay [10]; 1.94 fold enrichment (6-mer frequency, TF over GST control) in assay [11]; 2.18 fold enrichment (6-mer frequency, TF over GST control) in assay [12]. The binding signal is 2.32 fold enrichment (6-mer frequency, TF over GST control) in assay [13]; 2.14 fold enrichment (6-mer frequency, TF over GST control) in assay [14]; 1.95 fold enrichment (6-mer frequency, TF over GST control) in assay [15]; 3.61 fold enrichment (6-mer frequency, TF over GST control) in assay [16]; 2.3 fold enrichment (6-mer frequency, TF over GST control) in [17]; 2.54 fold enrichment (6-mer frequency, TF over GST control) in [18].
